Source: the supplement of paper PMC10646978
± gives the standard deviation.

How the values were obtained:
Details in all cases: modulator concentration 10 µM
[1] = test system: RAW-Dual (murine macrophage reporter line); test: NF-kB reporter (SEAP) activity fold change vs agonist alone; higher = enhanced NF-kB activity
In short: (§1)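 RAW-Dual murine macrophage reporter cells were plated at 50 000 per well in 384-well plates, pin-transferred compound to 10 μM final, and pre-incubated for 1 hour at 37 °C before a PRR agonist was added and the cells incubated overnight. NF-κB activity was read from supernatant SEAP with QUANTI-Blue at 620 nm absorbance, and IRF activity from Lucia luciferase with QUANTI-Luc by luminescence. Each signal was expressed as fold change by dividing by the mean agonist-only control on the same plate. Two replicate plates were averaged, with errors obtained by propagation.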

[2] = test system: RAW-Dual (murine macrophage reporter line); test: IRF reporter (Lucia luciferase) activity fold change vs agonist alone; higher = enhanced IRF activity
In short: as §1

[3] = test system: RAW-Dual (murine macrophage reporter line); test: viability score (confluency relative to resting cells, overnight) (fraction); higher = more viable, active = viable (0.7 or more)
In short: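 Compound was added at a final 10 μM to RAW-Dual macrophages in 384-well plates and left overnight. Confluency was imaged with IncuCyte, and two masks were generated in IncuCyte software over all imaged wells. Each viability score is confluency relative to resting cells, and a compound met the cutoff only when both masks were above 70% of resting cells.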

[4] = agonist: CpG ODN 1826 0.5 ug/mL

SMILES	NF-kB reporter [1, 4]	NF-kB reporter ([1]; agonist: LPS 0.1 ug/mL)	NF-kB reporter ([1]; agonist: MPLA […])	IRF reporter ([2]; agonist: 3'3'-cGAMP 10 ug/mL)	IRF reporter ([2]; agonist: LPS 0.1 ug/mL)	IRF reporter ([2]; agonist: MPLA […])	viability score [3]
CCCOc1ccc(CCC(=O)O)cc1	1.38 ± 0.33	1.08 ± 0.075	0.985 ± 0.035	1.07 ± 0.23	1.11 ± 0.05	1.05 ± 0.1	1 (active)
Cc1cc(OC2CN(C(=O)CSCc3ccccc3)C2)cc(=O)n1C1CC1	1.12 ± 0.056	1.07 ± 0.085	0.994 ± 0.05	0.658 ± 0.034	0.986 ± 0.086	1.11 ± 0.31	1 (active)
Cc1ccc(S(=O)(=O)CCSc2cccc(C(=O)Nc3ccccc3)c2)cc1	0.992 ± 0.068	1.03 ± 0.087	0.909 ± 0.1	0.808 ± 0.03	1.26 ± 0.13	1.08 ± 0.098	1 (active)
COc1ccc(CNc2nc(N3CCC[C@H]3CO)ncc2C(=O)NCc2ncccn2)cc1Cl	0.245 ± 0.011	0.629 ± 0.12	0.771 ± 0.043	1.51 ± 0.23	1.39 ± 0.4	1.23 ± 0.36	1 (active)
C=CCNC(=O)c1cccc(Br)c1	0.781 ± 0.061	0.962 ± 0.18	0.982 ± 0.097	0.933 ± 0.044	1.11 ± 0.19	1.09 ± 0.24	1.03 (active)
CCOc1ccccc1NC(=O)NCCc1csc(-n2nc(C)cc2C)n1	0.996 ± 0.069	1.14 ± 0.096	0.797 ± 0.12	1.12 ± 0.085	0.983 ± 0.061	0.938 ± 0.41	1.01 (active)
CN1CCOC(c2ccccc2)c2ccccc2C1.Cl (centres undefined)	1.11 ± 0.27	1.04 ± 0.052	1.05 ± 0.078	0.84 ± 0.031	1.36 ± 0.16	0.95 ± 0.23	1.01 (active)
Cc1nc(-c2ccc(OCC(C)C)c(C#N)c2)sc1C(=O)O	0.891 ± 0.14	0.957 ± 0.34	1.02 ± 0.065	0.883 ± 0.048	0.973 ± 0.3	1.06 ± 0.22	1 (active)
COC(C)(CNC(=O)c1cc2ccccc2[nH]1)c1ccccc1F (centres undefined)	0.825 ± 0.035	0.96 ± 0.081	1.06 ± 0.057	0.944 ± 0.063	1.01 ± 0.17	1.11 ± 0.22	0.94 (active)
O=C(CCCN1CC=C(n2c(=O)[nH]c3ccccc32)CC1)c1ccc(F)cc1	0.788 ± 0.06	0.828 ± 0.078	0.71 ± 0.069	0.975 ± 0.052	0.932 ± 0.15	1.21 ± 0.2	0.276 (inactive)
CC1(C)NC(=O)N(c2ccc([N+](=O)[O-])c(C(F)(F)F)c2)C1=O	1.26 ± 0.41	1.11 ± 0.23	0.897 ± 0.052	0.868 ± 0.035	1.17 ± 0.21	1.25 ± 0.2	0.968 (active)
CC(C)Sc1ccc(CC(=O)N2CCC(S(C)(=O)=O)C2)cc1 (centres undefined)	0.975 ± 0.12	1.12 ± 0.1	0.973 ± 0.17	0.946 ± 0.053	1.12 ± 0.07	1.29 ± 0.17	0.993 (active)
CCOC(=O)N1CCN(C(=O)CSc2ccc(-c3ccccc3)nn2)CC1	1.15 ± 0.086	1.05 ± 0.055	1.09 ± 0.06	0.931 ± 0.051	0.96 ± 0.1	0.906 ± 0.073	0.993 (active)
Cc1ccc(S(=O)(=O)n2cnc3ccccc32)cc1C	0.594 ± 0.066	1.11 ± 0.065	1.07 ± 0.064	1.12 ± 0.042	1.37 ± 0.12	1.06 ± 0.07	0.988 (active)
COC(=O)C1=C(C)NC(C)=C(C(=O)OCCN(C)Cc2ccccc2)C1c1cccc([N+](=O)[O-])c1.Cl (centres undefined)	0.996 ± 0.055	0.91 ± 0.074	0.887 ± 0.047	1.1 ± 0.052	1.01 ± 0.16	0.988 ± 0.29	0.397 (inactive)
O=C(O)CSCC(=O)NC1CCSC1=O (centres undefined)	0.824 ± 0.065	0.898 ± 0.11	1.04 ± 0.12	1.01 ± 0.06	1.36 ± 0.13	1.5 ± 0.15	1 (active)
CC(=O)Nc1ccc2nc(NC(=O)c3ccco3)sc2c1	1.05 ± 0.083	1.03 ± 0.09	0.95 ± 0.072	0.827 ± 0.046	1.03 ± 0.069	0.744 ± 0.084	1 (active)
CCOC(=O)CC(C)(O)P(=O)(OCC)OCC (centres undefined)	1.01 ± 0.066	1.08 ± 0.068	0.955 ± 0.069	1.04 ± 0.035	1.44 ± 0.2	1.18 ± 0.12	1 (active)
CN(C)C=C1C(=O)N(c2nc3ccccc3s2)N=C1CSc1ccc(Cl)cc1	0.945 ± 0.078	1.02 ± 0.067	0.916 ± 0.058	0.843 ± 0.029	1.42 ± 0.12	1.15 ± 0.073	1.01 (active)
O=S(=O)(c1ccc(Cl)cc1)N1CCN(C2CC3CCC2C3)CC1 (centres undefined)	0.926 ± 0.062	0.994 ± 0.061	0.972 ± 0.068	1.02 ± 0.037	1.42 ± 0.14	1.24 ± 0.13	0.984 (active)
CC(=NNC(N)=S)C1=CC(C)(C)CCC1	0.744 ± 0.061	0.985 ± 0.062	1.06 ± 0.13	0.462 ± 0.012	1.17 ± 0.19	0.978 ± 0.2	1.01 (active)
COc1ccc(CC(=O)N2CCCc3ccccc32)cc1OC	0.909 ± 0.078	0.778 ± 0.054	1.01 ± 0.09	0.973 ± 0.046	1.41 ± 0.1	1.6 ± 0.17	1.02 (active)
COc1ccc(C(=O)C=Cc2cc(OC)c(OC)c(OC)c2)c(O)c1	1.63 ± 0.13	0.199 ± 0.018	0.273 ± 0.026	0.148 ± 0.014	0.0569 ± 0.019	0.0398 ± 0.015	0.794 (active)
Brc1ccc2[nH]cc(-c3nnc4ccc5ccccc5n34)c2c1	0.644 ± 0.051	0.877 ± 0.042	1.7 ± 0.35	0.971 ± 0.051	1.4 ± 0.1	2.08 ± 0.22	0.973 (active)
CCC(C)n1ncn(-c2ccc(N3CCN(c4ccc(OC[C@H]5CO[C@](Cn6cncn6)(c6ccc(Cl)cc6Cl)O5)cc4)CC3)cc2)c1=O (some centres undefined)	1.57 ± 0.47	1.04 ± 0.057	1.1 ± 0.089	0.921 ± 0.044	1.2 ± 0.14	1.32 ± 0.13	0.994 (active)
CC(=O)N1N=C(c2ccc(N(C)C)cc2)CC1c1ccccc1 (centres undefined)	0.932 ± 0.08	1.04 ± 0.073	1.01 ± 0.047	0.794 ± 0.048	1.01 ± 0.042	1.1 ± 0.072	1 (active)
CC1=C(C(N)=O)C(c2cccs2)NC(=O)N1 (centres undefined)	0.974 ± 0.086	1.03 ± 0.12	0.944 ± 0.034	1.01 ± 0.15	0.963 ± 0.045	0.942 ± 0.063	0.999 (active)
